“And” between values parts separate entries of the source, which are not always exact repeats. Equal values may be shown once. The source made the active and inactive calls. How the source made its calls: active means hit-call score of the fitted dose curve at least 0.9, where 1 is the maximum; inactive means score below 0.9.
Assay: BSK_LPS_SRB: Viability Assessment in the BioMAP Diversity Plus: LPS Assay (AID 2283079);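 further: measured one day after compound addition; fitted in both directions against DMSO so loss or gain of signal counts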
Settings: primary human HUVEC with PBMC
Method: BSK_LPS is a cell-based, multiplexed-readout assay that uses umbilical vein endothelium and peripheral blood mononuclear cells, a human vascular primary cell co-culture, with measurements taken at 24 hours after chemical dosing in a 96-well plate.BSK_LPS_SRB is an assay component measured in the BSK_LPS assay. It measures 0.1% sulforhodamine related to cell death using Sulforhodamine staining technology.Data from the assay component BSK_LPS_SRB was analyzed into 1 assay endpoint. This assay endpoint, BSK_LPS_SRB, was analyzed with bidirectional fitting relative to DMSO as the negative control and baseline of activity. Using a type of viability reporter, gain or loss-of-signal activity can be used to understand changes in the signaling. Furthermore, this assay endpoint can be referred to as a primary readout, because this assay has produced multiple assay endpoints where this one serves a signaling function. To generalize the intended target to other relatable targets, this assay endpoint is annotated to the cell morphology intended target family, where the subfamily is cell conformation.
The levels of cell surface (or secreted, indicated by the prefix "s") biomarker endpoints were measured by ELISA. Overt cytotoxicity to cells in confluent adherent cultures (all systems other than the BT system) was assessed by measuring total protein levels using sulforhodamine B (SRB) staining in parallel cultures at the time of biomarker measurements, indicated as SRB endpoints. For proliferation assays for adherent cell types, individual cell types are cultured at sub-confluence and relative cell numbers quantified by SRB staining at time points optimized for each system (48 h: 3C and CASM3C systems; 72 h: BT and HDF3CGF systems; 96 h: SAg system). SRB was performed by staining cells with 0.1% SRB after fixation with 10% TCA and reading wells at 560 nm.Viability and proliferation of PBMC (T cells) was quantified by Alamar Blue reduction for the SAg and BT systems. For PBMC viability (referred to as PBMC Cytotoxicity within the assay endpoint names), cells were plated (75,000/well in a 96-well plate) and then chemical samples added for 1 h before addition of activators, SEB and TSST-1 (20 ng/mL final concentration each). Cells were incubated for 90 h. Then, Alamar Blue (20 uL/well) (Invitrogen, Cat DAL1100) was added for 6 h, and the plates were read with a fluorescence microplate reader at 546/580 nm (excitation/emission). For PBMC proliferation, cells were plated and activated as above but incubated for only 16 h prior to addition of Alamar Blue. Plates were read after 6 h.
With `c1ccc2c(c1)ccc1cc3c(ccc4ccccc43)cc12` the outcome was “inactive”.
In the case of `CO[Si](OC)(OC)c1ccccc1`, the outcome was “inactive”.
In the case of `CCOC(=O)c1ccccc1C(=C1C=C(Br)C(=O)C(Br)=C1)c1cc(Br)c(O)c(Br)c1`, the AC50 was 20.6 µM (active) and 23.2 µM (active).
In the case of `c1ccc(-c2ccccn2)nc1`, the outcome was “inactive”.
For `CCO[Si](C)(OCC)OCC`, the outcome was “inactive”.
With `C#CC1(O)CC[C@H]2[C@@H]3CCC4=CCCC[C@@H]4[C@H]3CC[C@@]21C` (stereo partly specified) the AC50 was 20 µM (active).
In the case of `C=CCOc1c(Br)cc(Br)cc1Br`, the outcome was “inactive”.
With `C=CC(=O)OCC(Br)CBr` (stereo unspecified) the AC50 was 31 µM (active).
For `C=C[Si](OC(C)=O)(OC(C)=O)OC(C)=O`, the outcome was “inactive”.
In the case of `O=Nc1ccc(O)cc1`, the outcome was “inactive”.
With `COCc1c(C(C)C)nc(C(C)C)c(/C=C/[C@@H](O)C[C@@H](O)CC(=O)O)c1-c1ccc(F)cc1` the AC50 was 0.023 µM (active).
With `O=C1CCCN1CCO` the outcome was “inactive”.
With `CC(C)(c1cc(Br)c(OCCO)c(Br)c1)c1cc(Br)c(OCCO)c(Br)c1` the AC50 was 16.2 µM (active).
In the case of `COc1ccc2nc(N)sc2c1`, the outcome was “inactive”.
For `Nc1ccc(N)c(Cl)c1`, the AC50 was 25.9 µM (active) and 32.6 µM (active).
With `O=c1c2ccccc2oc2ccccc12` the outcome was “inactive”.
With `CN1C(=O)N(C)C(O)C1O` (stereo unspecified) the outcome was “inactive”.
With `CCCCC/C=C\C/C=C\CCCCCCCC(=O)OC` the outcome was “inactive”.
In the case of `CCCCNc1ccc(NCCCC)c2c1C(=O)c1ccccc1C2=O`, the outcome was “inactive”.
With `O=C(c1ccc(O)cc1)c1ccc(O)cc1O` the outcome was “inactive”.
In the case of `C=CC=CC=CCCCCC`, the outcome was “inactive”.
With `c1ccc2c(c1)ccc1ncccc12` the AC50 was 20 µM (active).
With `CCCCCCCCc1ccc(Nc2ccc(CCCCCCCC)cc2)cc1` the outcome was “inactive”.
With `CCCCCCCCCCCCCCCC[N+](C)(C)CC` the AC50 was 1.62 µM (active).
In the case of `CC(C)C(=O)C(C)C`, the outcome was “inactive”.
With `CCOc1nc(F)cc2nc(S(=O)(=O)Nc3c(Cl)cccc3C(=O)OC)nn12` the outcome was “inactive”.
In the case of `CCCCC(CC)COC(=O)c1ccccc1O` (stereo unspecified), the outcome was “inactive”.
With `O=C(Cl)c1cc(C(=O)Cl)cc(C(=O)Cl)c1` the AC50 was 30.5 µM (active).
In the case of `C=CCOCC(O)CCl` (stereo unspecified), the outcome was “inactive”.
In the case of `C/C=C\C/C=C/CCCCCCCCOC(C)=O`, the outcome was “inactive”.
For `CCO[Si](CCCN=C=O)(OCC)OCC`, the outcome was “inactive”.
For `N#[N+]c1ccc2c(S(=O)(=O)[O-])cccc2c1O`, the outcome was “inactive”.
With `CCCCC(CC)COCC1CO1` (stereo unspecified) the outcome was “inactive”.
For `O=C(Nc1ccccc1SSc1ccccc1NC(=O)c1ccccc1)c1ccccc1`, the AC50 was 5.31 µM (active).
For `CC1OC1C1CCC2(C)OC2C1` (stereo unspecified), the outcome was “inactive”.
In the case of `S=C(NC1CCCCC1)NC1CCCCC1`, the outcome was “inactive”.

Source: PubChem BioAssay (EPA / NIEHS)
